Source: PubChem
BRCA1 expr up – increases BRCA1 expression; MCF7-BRCA1-FFLuc reporter, luminescence, 48 h; response scale: scaled: vehicle 0%, 10 µM genistein 100%; Potency, µM (highest dose often 46.1 µM), hits mostly activators; 380,000 tested, 1.1% active; AID 624202; also: nearly all actives have a fitted effect of over 80% in size
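Compounds are tested at multiple concentrations on MCF7 BRCA1-luciferase reporter cells seeded at 2000 per well; after 48 h, a single luminescence end-point is taken and curves fitted to the normalized data.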
IL2 activator – IL-2 activation; AID 652025; 360,000 tested, 0.065% active; activation, % (series mostly up to about 46 µM); IL-2 activation reporter assay, cell-based qHTS; stimulated with anti-CD3/CD4/CD28 beads; in transgenic mouse T cells; in the data active = activation above about 50%; inconclusive = mostly about 30% to 49%
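Screening format: compound pinned onto unstimulated transgenic mouse T cells, 60 min incubation, then anti-CD3/anti-CD4/anti-CD28 bead stimulation for 18 hours at 37 degrees C, followed by EGFP and DsRed detection.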
PKM2 activator – PKM2 (human) enzyme activation | purified PKM2, Kinase-Glo ATP luminescence, activation; response scale: 0% is enzyme alone, no compound | Potency, µM (doses to about 57.5 µM), hits mostly activators | 260,000 tested, 0.34% active | AID 1631; also: nearly all actives have a fitted effect of over 55% in size
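Kinase-Glo luminescence reports ATP generated from ADP (0.1 mM) and PEP (0.5 mM) by purified hPK-M2 after 1 h at room temperature, pH 7.2 imidazole buffer; intermediate enzyme activity allows detecting inhibitors and activators.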
Apoferritin bind – binds horse apoferritin like a general anesthetic | P02791 | apoferritin/1-aminoanthracene competitive binding, fluorescence | Potency, µM (doses to about 77.5 µM), actives largely listed as inhibitors | 350,000 tested, 0.074% active; also: nearly all actives have a fitted effect of over 20% in size
Target sequence (P02791 2-175 limits assumed): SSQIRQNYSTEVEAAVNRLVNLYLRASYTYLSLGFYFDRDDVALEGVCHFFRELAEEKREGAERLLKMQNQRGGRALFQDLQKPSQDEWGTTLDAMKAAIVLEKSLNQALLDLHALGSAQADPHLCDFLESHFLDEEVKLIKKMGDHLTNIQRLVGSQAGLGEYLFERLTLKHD
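Probe: 1-aminoanthracene (50% saturated, PBS). Protein: horse-spleen apoferritin, 10 uM. Incubation: 10 min, room temperature. Detection: 380 nm excitation, 535 nm emission. Analysis: normalized response, four-parameter Hill.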
a7 integrin act – activates integrin-mediated alleviation for muscular dystrophy | AID 624291 | alpha7betagal myoblasts, beta-gal FDG fluorescence, 48 h | Potency, µM (top dose mostly 38.3 µM), hits mostly activators | 350,000 tested, 0.064% active; also: nearly all actives have a fitted effect of over 60% in size
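Alpha7betagal+/- myoblasts (passage 13) were plated 16-24 hr, then exposed to compounds (1:260 dilution of DMSO stock) for 48 hours at 37C. After MPER lysis, β-galactosidase reporter activity was read as FDG fluorescence (ex 480/em 540) after 30 minutes.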
Large screens that a line does not name were inactive. Rows were chosen to be rich in hits. Some 1.3% of all compounds tested hit in one or more screens of this group. Unless noted, calls follow the shape of the dose curve; as a rule, active = well fitted curve in the direction sought with a large enough effect; inconclusive = small, poorly fitted or top-dose-only effect, or another doubt; inactive = no such curve, though single readings can be large; an effect the other way counts as inactive or inconclusive.

S=C(c1ccc(-c2ccc(Cl)cc2Cl)o1)N1CCCCC1	BRCA1 expr up 7.9µM
COc1cc2c(ccc3cc(OC)c(OC)c(O)c32)cc1O	PKM2 activator inconclusive
Cc1cc(/C=C2\C(=O)NN(c3ccccc3)C2=O)c(C)n1-c1ccccc1O	BRCA1 expr up 10µM
COc1ccc(C2CC(=O)c3cnc4c(-c5ccccc5)c(C)nn4c3C2)c(OC)c1 (stereo not given)	none (no result: IL2 activator, PKM2 activator, a7 integrin act)
CSCC[C@H](N)C(=O)N[C@@H](CCCN=C(N)N)C(=O)N[C@@H](Cc1ccccc1)C(=O)N[C@@H](Cc1ccccc1)C(=O)N[C@H](C(=O)O)C(C)C	none (no result: BRCA1 expr up, IL2 activator, PKM2 activator, a7 integrin act)
Nc1ccc2oc(=O)c3ccccc3c2c1	BRCA1 expr up 11µM
Cc1nc([N+](=O)[O-])cn1CC(O)c1ccc2c(c1)OCCO2 (stereo not given)	none (no result: IL2 activator, PKM2 activator, Apoferritin bind, a7 integrin act)
O=C(NCc1ccccc1Cl)C1CCN(S(=O)(=O)c2cccs2)CC1	PKM2 activator 10µM
COc1ccc(Nc2ncnc3c2cnn3-c2ccc(C)cc2C)cc1	none (no result: BRCA1 expr up, IL2 activator, PKM2 activator, a7 integrin act)
Cn1nnnc1SCCCNCc1cc(Cl)ccc1OCc1ccc(F)cc1	none (no result: BRCA1 expr up, IL2 activator, PKM2 activator, a7 integrin act)
COc1cc(N(C)C)c(OC)cc1/C=C/c1ccnc2ccccc12	none (no result: IL2 activator, PKM2 activator, Apoferritin bind, a7 integrin act)
Nc1ccc(/C=C/c2ccnc3ccccc23)cc1[N+](=O)[O-]	none (no result: IL2 activator, PKM2 activator, Apoferritin bind, a7 integrin act)
CC(C)Cc1ccc(/C=C/C(=O)NC2CC2)cc1	BRCA1 expr up 5.6µM
O=C(c1ccc(-c2ccccc2Cl)o1)N1CCCC(C(F)(F)F)C1 (stereo not given)	BRCA1 expr up 13µM (no result: PKM2 activator, Apoferritin bind)
CC(C)CNC(=O)c1cccc2c(-c3ccc(F)c(F)c3)coc12	none (no result: PKM2 activator, Apoferritin bind, a7 integrin act)
Cc1[nH]n(-c2ccccc2)c(=O)c1C=Nc1ccc2[nH]c(=O)[nH]c2c1	IL2 activator 52
CCN(CC)c1ccc(/C=C/C(=O)C2C(=O)C=C(C)OC2=O)cc1 (stereo not given)	BRCA1 expr up 5.6µM
Oc1ccc(-c2nnc(SCc3ccccc3)o2)cc1	BRCA1 expr up 10µM, Apoferritin bind inconclusive
CO[C@H]1COC(=O)[C@H](C)COC(=O)C/C=C\[C@@H](C)[C@H](OC)COC(=O)C/C=C\[C@@H]1C	none (no result: BRCA1 expr up, IL2 activator, PKM2 activator, a7 integrin act)
O=C1NCc2c1c1c3ccccc3[nH]c1c1[nH]c3ccccc3c21	none (no result: IL2 activator, PKM2 activator, Apoferritin bind, a7 integrin act)
S=C(c1ccc(-c2ccc(Cl)c(Cl)c2)o1)N1CCOCC1	BRCA1 expr up inconclusive, PKM2 activator inconclusive
COc1cc(C2Nc3ccccc3C(=O)N2c2ccccc2)ccc1O (stereo not given)	BRCA1 expr up 7.9µM
COC(=O)[C@@H]1CC[C@H](C)[C@@H](c2ccc(C)cc2)N1C(=O)c1ccc(/C=N\O[C@@H](C)c2cn([C@H]3COC[C@H]3O)nn2)cc1	none (no result: BRCA1 expr up, IL2 activator, PKM2 activator, a7 integrin act)
CCOC(=O)c1c(NC(=O)/C=C/c2ccc(C(C)C)cc2)sc2c1CCC2	none (no result: BRCA1 expr up, IL2 activator, PKM2 activator, a7 integrin act)
CCC(C)(C)NC(=O)CCCSc1nc2ccccc2s1	BRCA1 expr up 3.5µM
CCC(C)(C)n1nnnc1C(c1cc2cc(C)cc(C)c2[nH]c1=O)N1CCN(C(=O)c2ccco2)CC1 (stereo not given)	PKM2 activator 14µM
CC(=O)OCC1OC(C#Cc2ccc(Br)cc2)C=CC1OC(C)=O (stereo not given)	none (no result: BRCA1 expr up, IL2 activator, PKM2 activator, a7 integrin act)
COc1cc(CNCc2ccccn2)ccc1OCc1ccc(Cl)c(Cl)c1	BRCA1 expr up 20µM, Apoferritin bind inconclusive
Cc1ccc2[nH]c(=O)c(C(c3nnnn3C(C)(C)C)N3CCN(C(=O)c4ccco4)CC3)cc2c1 (stereo not given)	PKM2 activator 25µM
CCS(=O)(=O)N1Cc2ccccc2CC1C(=O)Nc1ccc(C)cc1 (stereo not given)	none
c1ccc(CSc2nnc(Cc3ccccc3)o2)cc1	BRCA1 expr up 13µM, Apoferritin bind inconclusive
O=C(NCc1ccccn1)C1CCN(S(=O)(=O)c2cccs2)CC1	PKM2 activator inconclusive
COc1cc(/C=N/N2CCOCC2)ccc1OCc1ccc(Cl)cc1	BRCA1 expr up 2.2µM
COc1ccccc1NC(=O)CSc1oc(-c2ccccc2)nc1S(=O)(=O)c1ccc(C)cc1	none (no result: BRCA1 expr up, IL2 activator, PKM2 activator, a7 integrin act)
C/C(CCN1CCCCc2nc(C)c(C)cc21)=N\O[C@@H](C)CN1CCCc2nc(C)c(C)cc21	none (no result: BRCA1 expr up, IL2 activator, PKM2 activator, a7 integrin act)
CC(NC(=O)C1CCN(C(=O)N2CCOc3ccccc32)CC1)c1ccccc1 (stereo not given)	Apoferritin bind 15.8µM (no result: BRCA1 expr up, IL2 activator, PKM2 activator, a7 integrin act)
CC(=O)C(C)Oc1ccc2c3c(c(=O)oc2c1)CCCC3 (stereo not given)	BRCA1 expr up 11µM
c1ccc(Cc2ccc(OCCn3cncn3)cc2)cc1	none
COc1ccc(/C=N/Nc2ncccc2[N+](=O)[O-])c(OC)c1	BRCA1 expr up 14µM, Apoferritin bind inconclusive
O/N=C(/C[n+]1csc2ccccc21)c1ccccc1	none (no result: IL2 activator, PKM2 activator, Apoferritin bind, a7 integrin act)
O=C(CN(CCc1c[nH]c2ccccc12)S(=O)(=O)c1ccccc1)N1CCCCCC1	none (no result: IL2 activator, PKM2 activator, Apoferritin bind, a7 integrin act)
COc1ccsc1NC(=O)OCc1ccc(Cl)cc1	BRCA1 expr up 13µM (no result: PKM2 activator)
